According to PubChem BioAssay:
This is one part of the list. The source made the active and inactive calls. Unless noted, no stated cut-off is given here; in the data, active means response below about 50% or above about 160%; inactive means in between.

How the values were obtained:
[1] = biological target: Regulator of G-protein signaling 16 (Homo sapiens) (UniProt O15492); assay: modulators of RGS–Galpha-o binding, primary screen, biochemical, multiplexed beads, flow cytometry, RGS4/7/8/16/19 (AID 1504); conditions: multiplexed bead flow cytometry, measured here: RGS16 interaction, at 10 µM;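 further: fluorescently labeled Galpha-o bound to GDP with aluminium fluoride binding biotinylated RGS beads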
[2] = biological target: Regulator of G-protein signaling 19 (Homo sapiens) (UniProt P49795); assay: as above; conditions: multiplexed bead flow cytometry, measured here: RGS19 interaction, at 10 µM
[3] = biological target: Regulator of G-protein signaling 7 (Homo sapiens) (UniProt P49802); assay: as above; conditions: multiplexed bead flow cytometry, measured here: RGS7 interaction, at 10 µM
[4] = biological target: Regulator of G-protein signaling 8 (Homo sapiens) (UniProt P57771); assay: as above; conditions: multiplexed bead flow cytometry, measured here: RGS8 interaction, at 10 µM
[5] = disruption of biotin probe capture by avidin, counter-screen for RGS protein interaction modulators, biochemical, flow cytometry, bead-based (AID 1783;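 active means inhibition above 50%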;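 further: median green fluorescence of gated singlet beads compared with DMSO control wells; 0% = DMSO wells and 100% = complete loss of bead fluorescence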); conditions: streptavidin beads, fluorescein-biotin binding; at 10 µM, stronger effect = higher value
[6] = biological target: Guanine nucleotide-binding protein G(o) subunit alpha (Homo sapiens) (UniProt P09471); assay: RGS8-Galphao binding modulators, confirmation, biochemical, multiplexed bead flow cytometry, single concentration (AID 1836; in the data active means binding response below about 72% or above about 130%; inactive means in between;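 further: Galphao activated as GDP AlF4 complex before binding bead RGS8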); conditions: bead-based flow cytometry RGS8-Galphao binding, fluorescence; at 10 µM; actives lie on both sides
[7] = biological target: Guanine nucleotide-binding protein G(o) subunit alpha (Homo sapiens) (UniProt P09471); assay: RGS7-Galphao binding modulators, confirmation, biochemical, multiplexed bead flow cytometry, single concentration (AID 1837; in the data active means response below about 75% or above about 130%; inactive means in between;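 further: fluorescent Galphao activated with GDP and aluminum fluoride binding bead-coupled RGS7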); conditions: bead-based flow cytometry RGS7-Galphao binding; at 10 µM; actives lie on both sides
[8] = biological target: Regulator of G-protein signaling 16 (Homo sapiens) + Guanine nucleotide-binding protein G(o) subunit alpha (Homo sapiens) (UniProt O15492+P09471); assay: modulators of RGS16-Galphao protein binding, confirmation, biochemical, single concentration, multiplexed bead flow cytometry (AID 1838; in the data active means response below about 74% or above about 130%; inactive means in between;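 further: Galphao activated as the GDP aluminium fluoride complex binding bead-coupled RGS16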); conditions: bead-based flow cytometry, at 10 µM, actives lie on both sides
[9] = biological target: Guanine nucleotide-binding protein G(o) subunit alpha (Homo sapiens) (UniProt P09471); assay: modulators of RGS4-Galphao protein binding, confirmation, biochemical, single concentration, multiplexed bead flow cytometry (AID 1840; in the data active means binding response below about 74% or above about 130%; inactive means in between); conditions: at 10 µM, actives lie on both sides
[10] = biological target: Guanine nucleotide-binding protein G(o) subunit alpha (Homo sapiens) + Regulator of G-protein signaling 19 (Homo sapiens) (UniProt P09471+P49795); assay: regulators of RGS19-Galphao binding, confirmation, biochemical, single point, multiplexed bead flow cytometry (AID 1841); conditions: bead-based flow cytometry RGS19-Galphao binding; at 10 µM; actives lie on both sides;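 further: 100% = no compound control and 0% = blank background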
Chain of Guanine nucleotide-binding protein G(o) subunit alpha (Homo sapiens) + Regulator of G-protein signaling 19 (Homo sapiens) (P09471 whole entry, looked up): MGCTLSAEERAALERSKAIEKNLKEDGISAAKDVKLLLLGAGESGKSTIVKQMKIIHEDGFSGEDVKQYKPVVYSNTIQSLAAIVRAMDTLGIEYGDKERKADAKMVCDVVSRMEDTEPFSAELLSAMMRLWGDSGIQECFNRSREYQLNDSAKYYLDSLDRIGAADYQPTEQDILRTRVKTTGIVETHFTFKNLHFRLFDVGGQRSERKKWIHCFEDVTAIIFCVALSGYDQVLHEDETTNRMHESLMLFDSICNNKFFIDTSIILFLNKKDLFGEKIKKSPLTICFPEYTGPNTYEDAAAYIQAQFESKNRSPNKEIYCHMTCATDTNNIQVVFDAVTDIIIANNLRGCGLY
Chain of Guanine nucleotide-binding protein G(o) subunit alpha (Homo sapiens) + Regulator of G-protein signaling 19 (Homo sapiens) (P49795 whole entry, looked up): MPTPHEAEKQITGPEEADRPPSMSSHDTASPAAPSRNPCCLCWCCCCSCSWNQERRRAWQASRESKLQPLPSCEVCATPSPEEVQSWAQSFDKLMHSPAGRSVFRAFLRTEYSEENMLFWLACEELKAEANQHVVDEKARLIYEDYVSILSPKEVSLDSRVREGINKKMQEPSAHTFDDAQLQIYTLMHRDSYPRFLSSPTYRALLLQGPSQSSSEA

Chain of Guanine nucleotide-binding protein G(o) subunit alpha (Homo sapiens) (P09471 whole entry, looked up): as the sequence (P09471 whole entry, looked up) above
Chain of Regulator of G-protein signaling 16 (Homo sapiens) + Guanine nucleotide-binding protein G(o) subunit alpha (Homo sapiens) (O15492 whole entry, looked up): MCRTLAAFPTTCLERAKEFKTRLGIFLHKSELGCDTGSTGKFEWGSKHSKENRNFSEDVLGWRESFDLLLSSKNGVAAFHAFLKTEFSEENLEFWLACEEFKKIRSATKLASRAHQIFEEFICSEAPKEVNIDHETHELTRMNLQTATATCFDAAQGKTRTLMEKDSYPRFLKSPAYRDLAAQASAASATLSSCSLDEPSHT
Chain of Regulator of G-protein signaling 16 (Homo sapiens) + Guanine nucleotide-binding protein G(o) subunit alpha (Homo sapiens) (P09471 whole entry, looked up): as the sequence (P09471 whole entry, looked up) above

Row | SMILES | RGS16–Galpha-o binding response [1] [%] | RGS19–Galpha-o binding response [2] [%] | RGS7–Galpha-o binding response [3] [%] | RGS8–Galpha-o binding response [4] [%] | inhibition [5] | binding response (% of control) [6] | response (percent of control binding) [7] | response (% of control binding) [8] | binding response (% of control) [9] | response (percent of control binding) [10]
1 | NC(=O)CSc1c[nH]c2ccccc12 | 19.6 | -48.5 | 25.2 | 27.5 | -1.7% (inactive) | 104% (inactive) | 102% (inactive) | 110% (inactive) | 106% (inactive) | 103% (inactive)
2 | COc1cccc(C(=O)NCCSc2ccc(Br)cc2)c1 | 11.1 | 1100 | 16.5 | 20.7 | -0.2% (inactive) | 103% (inactive) | 106% (inactive) | 104% (inactive) | 104% (inactive) | 83.7% (inactive)
3 | Cc1cc(=O)n2[nH]c(-c3sccc3-n3c(C)ccc3C)cc2n1 | 44.4 | 5890 | -34.3 | 61.1 | -1.8% (inactive) | 103% (inactive) | 86.4% (inactive) | 95.8% (inactive) | 89.2% (inactive) | 80.1% (inactive)
4 | CCN(CC)CCn1cnc2c1c(=O)n(CCOC(=O)c1cc(OC)c(OC)c(OC)c1)c(=O)n2C | 147 | 76.4 | 13 | 131 | -0.6% (inactive) | 104% (inactive) | 103% (inactive) | 104% (inactive) | 105% (inactive) | 108% (inactive)
5 | COc1ccc(-c2nn(-c3ccccc3)cc2C(=O)Nc2nccs2)cc1OC | 24.6 | 172 | 102 | 75 | -2.4% (inactive) | 102% (inactive) | 99.8% (inactive) | 103% (inactive) | 101% (inactive) | 112% (inactive)
6 | CCCC1C(c2ccccc2)C(C#N)(C#N)C2(C#N)CC1(N)NC2=O (centres undefined) | 178 | 474 | 152 | 116 | 0.8% (inactive) | 103% (inactive) | 105% (inactive) | 102% (inactive) | 103% (inactive) | 105% (inactive)
7 | COc1ccccc1NC(=O)CCCc1c[nH]c2ccccc12 | 109 | 78.4 | 312 | 85 | 2.9% (inactive) | 95.7% (inactive) | 89.4% (inactive) | 97.2% (inactive) | 92.5% (inactive) | 92.9% (inactive)
8 | CCOC(=O)NNc1cc(C(F)(F)F)ccn1 | 148 | 84.9 | 66.9 | 133 | -0.7% (inactive) | 104% (inactive) | 107% (inactive) | 104% (inactive) | 102% (inactive) | 109% (inactive)
9 | CCOC(=O)C1Sc2[nH]c(=O)sc2C(c2ccc(Cl)cc2)C1C(=O)OCC (centres undefined) | -39.2 | 128 | -17.7 | 7.38 | – | – | – | – | – | –
10 | CC(=O)Nc1nc(N(C)C)nc(N(C)C)n1 | 28 | 162 | -0.2 | 25.1 | 3.9% (inactive) | 100% (inactive) | 103% (inactive) | 104% (inactive) | 104% (inactive) | 109% (inactive)
11 | O=C(CSc1ccc2nnc(-c3ccccc3)n2n1)N1CCCc2ccccc21 | 413 | -1120 | 207 | 112 | 2% (inactive) | 104% (inactive) | 101% (inactive) | 101% (inactive) | 103% (inactive) | 108% (inactive)
12 | COc1ccc(CCC(=O)OCC(=O)Nc2ccc(C)c(S(=O)(=O)N(C)C)c2)cc1 | 69.9 | -376 | 45.2 | 57.7 | 2.5% (inactive) | 104% (inactive) | 104% (inactive) | 104% (inactive) | 103% (inactive) | 100% (inactive)
13 | Cc1ccc(Cn2ccc(NC(=O)c3cc(C(C)C)on3)n2)cc1 | 47.2 | -20 | 43.9 | 55.8 | – | – | – | – | – | –
14 | CCN(CC)CCOc1ccc2c(c1)C(=NNC(=O)c1ccccn1)c1cc(OCCN(CC)CC)ccc1-2 | 203 | 146 | 216 | 154 | – | – | – | – | – | –
15 | Nc1ccc(C(=O)OCC(=O)NC2CCS(=O)(=O)C2)cc1[N+](=O)[O-] (centres undefined) | -10.3 | 179 | 289 | 6.98 | -1.4% (inactive) | 101% (inactive) | 103% (inactive) | 99.9% (inactive) | 100% (inactive) | 103% (inactive)
16 | COc1cc(C2/C(=C(\O)c3ccc4c(c3)CC(C)O4)C(=O)C(=O)N2Cc2ccco2)ccc1O (centres undefined) | -10.7 | 178 | 17.7 | 12.8 | 1.5% (inactive) | 106% (inactive) | 110% (inactive) | 109% (inactive) | 106% (inactive) | 106% (inactive)
17 | CCCC(=O)n1nc(-c2ccccc2)nc1N | 14.9 | -92.7 | 23.4 | 20.9 | – | – | – | – | – | –
18 | COc1ccc(C(=O)NNc2cc(C)nc(NNC(=O)c3ccc(OC)cc3)n2)cc1 | 4.94 | 167 | 72.3 | 54 | 1.4% (inactive) | 108% (inactive) | 115% (inactive) | 111% (inactive) | 110% (inactive) | 107% (inactive)
19 | O=C(CN1CCCCC1)N1c2ccccc2Sc2ccc(C(F)(F)F)cc21 | -6.83 | 241 | 27.5 | 22.7 | – | – | – | – | – | –
20 | COC(=O)c1ccccc1OCC(=O)N1CCN(c2ccc(Cl)cc2)CC1 | 461 | 7560 | 290 | 132 | – | – | – | – | – | –
